From PubChem BioAssay (NCATS)
Records with an inconclusive call do not appear. A call without a number means that no potency is given here. Activity calls are given as the source filed them. Calls come from the whole dose curve; as a rule, active = well fitted curve in the direction sought with a large enough effect; inconclusive = small, poorly fitted or top-dose-only effect, or another doubt; inactive = no such curve, though single readings can be large; an effect the other way counts as inactive or inconclusive.

What was measured:
[1] = qHTS for Inhibitors of Ubiquitin-specific Protease USP2a Using CHOP2 as the Reporter: K633 Counterscreen (AID 652168)
How it was run: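 Detection-system control: fluorescence of K48-linked DiUb-4IQF substrate (100 nM as added) tracked over time, Ex 525/Em 598, with pinned compounds and no enzyme, in pH 8 Tris buffer containing beta-mercaptoethanol and 0.05% Chaps.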

[2] = qHTS for Inhibitors of Ubiquitin-specific Protease USP2a Using CHOP2 as the Reporter: Cytotox Assay (AID 652170); note: nearly all actives have a fitted effect of over 70% in size; note: potency is the fitted concentration of half-maximal effect
How it was run: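 Cytotoxicity read as ATP luminescence (CellTiter-Glo) after 72 hr compound treatment at 37 deg C. Cells: HCT116, 600/well in DMEM plus 10% FBS. Normalization between DMSO-treated cells and cell-free wells.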

[3] = Cell Proliferation Assay against the TMD8 Cell Line (AID 651645); details: TMD8 DLBCL cell line proliferation/viability; at 46.1 µM (top of the series);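 note: cells exposed to compound for 48 h before reading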
How it was run: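 Viability by CellTiter-Glo after 48 h compound exposure of 500 log-phase TMD8 cells per well (RPMI, 5% FBS). Percent activity scaled between DMSO (100%) and 9.2 uM final bortezomib (0%).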

[4] = Cell Proliferation Assay against the HBL1 Cell Line (AID 651646); details: HBL1 DLBCL cells; at 46.1 µM (top of the series);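 note: cells exposed to compound for 48 h before reading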
How it was run: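 After a 48 h incubation of 500 HBL1 cells/well in phenol red-free RPMI plus 5% FBS, relative luciferase units from CellTiter-Glo gave percent activity against DMSO and 9.2 uM bortezomib (final) controls.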

[5] = molecular target: Tyrosine-protein kinase Yes (Homo sapiens) (UniProt P07947); experiment: qHTS for small molecule inhibitors of Yes1 kinase: Primary Screen (AID 686947); note: nearly all actives have a fitted effect of over 60% in size
Sequence of Tyrosine-protein kinase Yes (Homo sapiens) (P07947 whole entry, looked up): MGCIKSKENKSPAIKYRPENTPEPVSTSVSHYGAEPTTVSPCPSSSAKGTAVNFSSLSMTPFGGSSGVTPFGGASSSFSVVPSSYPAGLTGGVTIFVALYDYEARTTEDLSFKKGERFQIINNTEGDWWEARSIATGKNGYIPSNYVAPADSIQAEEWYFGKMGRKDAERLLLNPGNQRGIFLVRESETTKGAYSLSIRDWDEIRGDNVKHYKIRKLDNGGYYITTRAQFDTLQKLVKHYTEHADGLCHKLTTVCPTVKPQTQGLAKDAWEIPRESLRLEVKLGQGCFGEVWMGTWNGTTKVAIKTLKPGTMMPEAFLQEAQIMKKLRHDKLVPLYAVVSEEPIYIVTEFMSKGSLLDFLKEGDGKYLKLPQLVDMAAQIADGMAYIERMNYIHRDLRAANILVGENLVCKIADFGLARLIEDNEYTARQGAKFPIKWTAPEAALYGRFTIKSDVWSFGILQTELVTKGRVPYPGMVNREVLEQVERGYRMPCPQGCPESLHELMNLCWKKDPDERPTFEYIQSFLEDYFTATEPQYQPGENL
How it was run: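 ADP-Glo luminescence reports ADP formed by 4 nM Yes1 phosphorylating poly(E4Y) (0.3 mg/mL) with 0.1 mM ATP for 60 min at room temperature, following 20 min compound preincubation; normalised between DMSO wells with and without enzyme.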

[6] = qHTS for small molecule inhibitors of Yes1 kinase: Counter Assay (AID 686950);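 note: no kinase present so only ADP-Glo detection of a fixed ADP amount is tested; luminescence from ADP-Glo reporting ADP in a fixed ATP and ADP mixture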
How it was run: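 Measuring interference with ADP-Glo, the assay ran 60 min at room temperature on an ATP/ADP mix lacking enzyme. Values were normalized to ATP-plus-ADP (maximum) and ATP-only (minimum) DMSO controls.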

[7] = molecular target: Ubiquitin carboxyl-terminal hydrolase 2 (Homo sapiens) (UniProt O75604); experiment: qHTS for Inhibitors of Ubiquitin-specific Protease USP2a Using CHOP2 as the Reporter: K484 Substrate (AID 652173);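 note: cleavage of internally quenched K48 di-ubiquitin substrate measured as rising fluorescence over time; potency is the fitted concentration of half-maximal effect; nearly all actives have a fitted effect of over 70% in size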
Sequence of Ubiquitin carboxyl-terminal hydrolase 2 (Homo sapiens) (O75604 whole entry, looked up): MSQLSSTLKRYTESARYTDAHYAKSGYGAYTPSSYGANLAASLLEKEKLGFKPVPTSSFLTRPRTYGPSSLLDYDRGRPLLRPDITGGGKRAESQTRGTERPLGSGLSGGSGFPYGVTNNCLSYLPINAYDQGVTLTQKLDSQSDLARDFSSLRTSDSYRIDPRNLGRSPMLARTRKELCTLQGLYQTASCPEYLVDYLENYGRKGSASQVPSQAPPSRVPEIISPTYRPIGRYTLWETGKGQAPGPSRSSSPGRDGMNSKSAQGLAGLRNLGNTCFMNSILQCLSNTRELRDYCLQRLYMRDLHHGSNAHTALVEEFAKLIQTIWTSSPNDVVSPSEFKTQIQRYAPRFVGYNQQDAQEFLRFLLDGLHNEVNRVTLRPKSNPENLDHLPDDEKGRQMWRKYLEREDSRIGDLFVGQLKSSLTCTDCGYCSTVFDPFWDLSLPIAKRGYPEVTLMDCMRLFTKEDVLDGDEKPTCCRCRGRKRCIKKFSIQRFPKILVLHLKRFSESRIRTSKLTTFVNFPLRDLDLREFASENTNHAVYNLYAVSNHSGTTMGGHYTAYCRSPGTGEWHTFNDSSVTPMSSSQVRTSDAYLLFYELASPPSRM
How it was run: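 Kinetic fluorescence (Ex 525/Em 598) tracked cleavage of an internally quenched K48 di-ubiquitin substrate, added as a 100 nM solution. The enzyme was added as a 5 nM USP2 solution before compound pinning, with no-enzyme controls. Buffer: Tris pH 8, beta-mercaptoethanol, CHAPS.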

CN(Cc1nccs1)S(=O)(=O)c1ccc(Nc2nc(-c3ccccc3)cs2)cc1
outcome [1]: inactive
Potency [2]: inactive

C=C1C(=C/C=C2\CCC[C@]3(C)[C@@H]([C@H](C)/C=C/[C@H](C)C(C)C)CC[C@@H]23)C[C@@H](O)C[C@@H]1O
viability (% of control) [3]: -0.788%
viability, percent of control [4]: -0.446%
Potency [5]: inactive
outcome [6]: inactive

Cc1ccc(-c2csc(NC(=O)c3ccncc3NS(=O)(=O)c3ccc(C)cc3)n2)cc1
outcome [1]: inactive
Potency [2]: 14.8 µM (active)
Potency [7]: 1.22 µM (active)

COc1ccc(-c2csc(NC(=O)c3ccncc3NS(=O)(=O)c3ccc(C)cc3)n2)cc1
outcome [1]: inactive
Potency [7]: 2.17 µM (active)

O=C(Nc1nc(-c2ccccc2)cs1)c1ccncc1NS(=O)(=O)c1ccc(F)c(F)c1
outcome [1]: inactive
Potency [7]: 2.17 µM (active)

N#Cc1ccc(S(=O)(=O)Nc2cnccc2C(=O)Nc2nc(-c3ccccc3)cs2)cc1
outcome [1]: inactive
Potency [2]: inactive
Potency [7]: 2.43 µM (active)

O=C(Nc1nc(-c2ccccc2)cs1)c1ccncc1NS(=O)(=O)c1ccc(Cl)cc1
outcome [1]: inactive
Potency [2]: inactive
Potency [7]: 1.53 µM (active)

O=C(Nc1nc(-c2ccccc2)cs1)c1ccncc1NS(=O)(=O)c1ccc(F)cc1F
outcome [1]: inactive
Potency [2]: inactive
Potency [7]: 3.06 µM (active)

Cc1ccc(S(=O)(=O)Nc2cnccc2C(=O)Nc2nc(-c3ccc(C)c(C)c3)cs2)cc1
outcome [1]: inactive
Potency [7]: 2.73 µM (active)

O=C(Nc1nc(-c2ccccc2)cs1)c1ccncc1NS(=O)(=O)c1ccc(F)cc1
outcome [1]: inactive
Potency [2]: inactive
Potency [7]: 3.06 µM (active)

Cc1ccc(S(=O)(=O)Nc2cnccc2C(=O)Nc2nc(-c3cccnc3)cs2)cc1
outcome [1]: inactive
Potency [2]: inactive
Potency [7]: 13.7 µM (active)

CC(=O)Nc1ncc(S(=O)(=O)Nc2cnccc2C(=O)Nc2nc(-c3ccccc3)cs2)s1
outcome [1]: inactive
Potency [7]: 10.9 µM (active)

CCc1ccc(S(=O)(=O)Nc2cnccc2C(=O)Nc2nc(-c3ccccc3)cs2)cc1
outcome [1]: inactive
Potency [2]: 20.9 µM (active)
Potency [7]: 1.72 µM (active)

O=C(Nc1nc(-c2ccccc2)cs1)c1ccncc1NS(=O)(=O)c1c(F)cc(F)cc1F
outcome [1]: inactive
Potency [2]: inactive
Potency [7]: 3.43 µM (active)

Cc1ccc(-c2csc(Nc3ccc(S(=O)(=O)Nc4nccs4)cc3)n2)cc1C
outcome [1]: inactive
Potency [2]: inactive
Potency [7]: 4.32 µM (active)

Cc1ccccc1S(=O)(=O)Nc1cnccc1C(=O)Nc1nc(-c2ccccc2)cs1
outcome [1]: inactive
Potency [2]: 18.7 µM (active)
Potency [7]: 2.43 µM (active)

COc1ccc(C(=O)Nc2nc(-c3ccccc3)cs2)c(NS(=O)(=O)c2ccc(C)cc2)c1
outcome [1]: inactive
Potency [2]: 13.2 µM (active)
Potency [7]: 1.37 µM (active)

Cc1ccc(S(=O)(=O)Nc2cnccc2C(=O)Nc2nc(-c3cc4ccccc4o3)cs2)cc1
outcome [1]: inactive
Potency [7]: 1.93 µM (active)

Cc1ccc(S(=O)(=O)Nc2cnccc2C(=O)Nc2nc(-c3ccco3)cs2)cc1
outcome [1]: inactive
Potency [7]: 4.32 µM (active)

Cc1ccc(-c2cc(C(=O)Nc3ccc([N+](=O)[O-])cc3)c3ccccc3n2)cc1C
outcome [1]: inactive
Potency [7]: 13.7 µM (active)

O=C(Nc1ccc(S(=O)(=O)Nc2nccs2)cc1)c1ccnc2ccccc12
outcome [1]: inactive
Potency [2]: inactive
Potency [7]: 21.7 µM (active)

Cc1ccc(S(=O)(=O)Nc2cnccc2C(=O)Nc2nc(-c3ccc(Cl)cc3)cs2)cc1
outcome [1]: inactive
Potency [2]: 23.5 µM (active)
Potency [7]: 2.17 µM (active)

N#Cc1cnc(NS(=O)(=O)c2ccc(NC(=O)Cc3ccc(F)c(Cl)c3)cc2)s1
outcome [1]: inactive
Potency [7]: 15.3 µM (active)

O=C(Nc1ccc(S(=O)(=O)Nc2ncc(-c3ccccc3)s2)cc1)c1ccc2ccccc2c1
outcome [1]: inactive
Potency [2]: inactive
Potency [7]: 3.06 µM (active)

N#Cc1cnc(NS(=O)(=O)c2ccc(NC(=O)Cc3ccc(Cl)c(Cl)c3)cc2)s1
outcome [1]: inactive
Potency [2]: inactive
Potency [7]: 3.43 µM (active)

Cc1ccc(S(=O)(=O)Nc2cc(Cl)c(Cl)cc2C(=O)Nc2nc(-c3ccccc3)cs2)cc1
outcome [1]: inactive
Potency [2]: 5.26 µM (active)
Potency [7]: 1.37 µM (active)

COc1ccc(S(=O)(=O)Nc2cnccc2C(=O)Nc2nc(-c3ccccc3)cs2)cc1
outcome [1]: inactive
Potency [2]: inactive
Potency [7]: 3.85 µM (active)
